Abeta rescue: compounds reversing amyloid beta toxicity in yeast; yeast expressing A-beta42, growth rescue, OD600, 48 h; response scale: 0% DMSO, 100% iron-clioquinol control; AID 1347071; Potency, µM (top dose mostly 46.1 µM), most hits filed as activators; hit rate 0.063% among 410,000; note: nearly all actives have a fitted effect of over 55% in size
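Growth rescue measured by 600 nm absorbance after 48 h yeast culture at 30 C with compound. Values normalized between DMSO and an equimolar ferric chloride plus clioquinol control.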
Glioma ERSR ind: inducers of ER stress response in human glioma cells | hit rate 0.02% among 420,000 | U87-MG GRP78 promoter luciferase reporter, 16 h | Potency, µM, for the others: at the highest dose activation, most hits filed as activators | AID 602332; note: series mostly up to about 76 µM; % of control where 0% means no effect; nearly all actives have a fitted effect of over 35% in size
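Stably transfected U87-MG human glioma cells carrying a GRP78-based luminescent sensor were seeded at 1000 cells/well, pin-dosed with compounds and incubated 16 h. Luciferase reagent was then added, and end-point luminescence was read after 10 min at room temperature.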
FUS yeast rescue: FUS proteinopathy suppression in yeast. S. cerevisiae FUS-expressing, growth rescue, OD600, 24 h. Potency, µM (series often up to 76.6 µM), actives largely listed as activators. hit rate 0.24% among 390,000. AID 1347120;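 note: plate controls were DMSO vehicle for no effect and reference control for full effect; nearly all actives have a fitted effect of over 55% in size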
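Galactose (2%) drives FUS expression in yeast precultured in raffinose; seeding density OD 0.005. Test compounds incubated 24hr at 30C and 99% humidity before absorbance at 600 nm was measured.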
MBNL1-CUG inh: blocks human MBNL1 binding to CUG repeat RNA | TR-FRET MBNL1-His/biotin-(CUG)12 binding, 665/545 ratio | AID 2675 | hit rate 0.036% among 280,000 | Q9NR56 | Potency, µM (highest dose often 57.5 µM), without a hit: top-dose activity change, negative = inhibition, hits mostly inhibitors; active = well fitted inhibition curve with a large enough effect in the signal ratio, with a control signal flat, not every such curve was filed as active; inconclusive = small, poorly fitted or top-dose-only effect, or effect the other way, or a change in a side signal; inactive = no such curve, though single readings can be large or run the other way; the % refers to the signal ratio; note: % is set by controls: 0 for no effect and ±100 for the full control effect
Target sequence (Q9NR56 whole entry, looked up): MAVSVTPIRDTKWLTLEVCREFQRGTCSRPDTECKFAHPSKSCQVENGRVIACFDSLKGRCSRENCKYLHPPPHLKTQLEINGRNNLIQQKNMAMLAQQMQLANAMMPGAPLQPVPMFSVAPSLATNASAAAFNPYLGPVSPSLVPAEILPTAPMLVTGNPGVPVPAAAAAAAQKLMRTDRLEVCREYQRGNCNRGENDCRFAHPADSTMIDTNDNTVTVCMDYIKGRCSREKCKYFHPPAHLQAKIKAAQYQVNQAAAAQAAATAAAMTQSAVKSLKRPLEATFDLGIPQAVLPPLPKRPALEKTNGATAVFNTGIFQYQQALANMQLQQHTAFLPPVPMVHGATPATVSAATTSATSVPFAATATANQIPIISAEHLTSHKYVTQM
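Ratiometric TR-FRET (665 over 545 nm, excitation 340 nm) tracks disruption of MBNL1-His/biotin-(CUG)12 complex after 60 min at room temperature, with compounds at 92 nM to 58 uM final.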
aSyn rescue: alpha-synuclein toxicity inhibition in yeast. Potency, µM (series often up to 46.1 µM), inactives show at the highest dose growth rescue (activation), usual class: activators. Yeast expressing alpha-synuclein, growth rescue, BacTiter-Glo, 24 h. hit rate 0.14% among 370,000. AID 652106; note: % of control where 0% means no effect; nearly all actives have a fitted effect of over 65% in size
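Readout is rescue of growth in alpha-synuclein-expressing yeast, so inhibitors of toxicity appear as activators. Growth after 24 hr at 30 deg C in galactose medium is quantified by luminescence.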
TDP43 rescue: inhibitors of TDP-43 toxicity in yeast; TDP-43 expressing yeast growth rescue, BacTiter-Glo, 24 h; Potency, µM (top dose mostly 46.1 µM), for inactives: top-dose growth rescue (activation), actives largely listed as activators; hit rate 1.8% among 410,000; AID 652104; note: % of control where 0% means no effect; nearly all actives have a fitted effect of over 50% in size
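In this qHTS, compounds that restore growth of yeast expressing TDP-43 appear as activators. Cells (OD600=0.02, galactose medium, raffinose-pregrown) are incubated with compound 24 hr at 30 deg C and growth is quantified by BacTiter-Glo.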
An asterisk follows results filed as active. Shown are actives, neighbours in structure and some others; about 2% of the full set was active somewhere. Unless noted, calls come from the whole dose curve; as a rule, active = well fitted curve in the direction sought with a large enough effect; inconclusive = small, poorly fitted or top-dose-only effect, or another doubt; inactive = no such curve, though single readings can be large; an effect the other way counts as inactive or inconclusive. Potency is the fitted concentration of half-maximal effect.

Results for COCC1CCN(Cc2c(C(=O)N3CCc4ccccc4C3)nc3ccc(Cl)cn23)C1 (configuration not stated) ?
Abeta rescue: inactive; Glioma ERSR ind: 3%; FUS yeast rescue: 7.1µM*; MBNL1-CUG inh: 8%; aSyn rescue: 8%; TDP43 rescue: 7%

Results for O=S(=O)(O)c1ccc2c(c1)-c1nc-2nc2[nH]c(nc3nc(nc4[nH]c(n1)c1ccc(S(=O)(=O)O)cc41)-c1ccc(S(=O)(=O)O)cc1-3)c1ccc(S(=O)(=O)O)cc21 ?
Glioma ERSR ind: -8%

What do the screens show for `COc1ccc(OC)c(-c2ccc(O)c(CN3CCc4c([nH]c5ccccc45)C3)c2)c1`?
Glioma ERSR ind: -3%

Results for COc1cc(=O)n2c(c1C(=O)NCc1ccco1)CCN(C(=O)c1ccccc1-c1ncc[nH]1)CC2 ?
Glioma ERSR ind: -2%

How did Cc1ccsc1C(=O)N(Cc1cc2cc3c(cc2nc1N1CCOCC1)CCC3)CC1CCCO1 (configuration not stated) do in these assays?
Glioma ERSR ind: -4%

Results for O=C(NCc1nc2ccccc2[nH]1)C1=C[C@H](C2CCCCC2)C[C@H](OCc2ccc(CO)cc2)O1 ?
Abeta rescue: inactive; Glioma ERSR ind: -3%; FUS yeast rescue: 20µM*; MBNL1-CUG inh: -2%; aSyn rescue: -19%; TDP43 rescue: 8%

What do the screens show for `CCC(=O)N1N=C(c2ccc(C)o2)CC1c1ccc(OC)cc1` (configuration not stated)?
Abeta rescue: inactive; Glioma ERSR ind: 0%; FUS yeast rescue: inactive; MBNL1-CUG inh: 10%; aSyn rescue: 4%; TDP43 rescue: 22%

Results for COc1ccc(S(=O)(=O)NCCSCc2ccccc2C)cc1Br ?
Abeta rescue: inactive; Glioma ERSR ind: -2%; FUS yeast rescue: inactive; MBNL1-CUG inh: -9%; aSyn rescue: inconclusive; TDP43 rescue: 16µM*

How did Cc1c(C(=O)NCC(C)(C)N2CCOCC2)cnn1-c1ncc2c(n1)-c1ccccc1CCC2 do in these assays?
Glioma ERSR ind: -1%

Results for O=C(O)Cn1c(-c2cccs2)cc2cc(Cl)ccc21 ?
Abeta rescue: inactive; FUS yeast rescue: inactive; TDP43 rescue: 18µM*

What do the screens show for `COc1cc(/C=C/C(=O)c2ccccc2O)cc(OC)c1OC`?
Abeta rescue: inactive; Glioma ERSR ind: inconclusive; FUS yeast rescue: inactive; MBNL1-CUG inh: -8%; aSyn rescue: 13%; TDP43 rescue: 16µM*

Results for Fc1ccccc1-n1ncc2c1ncn1nc(Cc3ccccc3)nc21 ?
Abeta rescue: inactive; FUS yeast rescue: inactive; TDP43 rescue: 10µM*

How did Cc1cccc(C(=O)O/N=C(\N)c2ccccn2)c1 do in these assays?
Abeta rescue: inactive; Glioma ERSR ind: -17%; FUS yeast rescue: inactive; MBNL1-CUG inh: -2%; aSyn rescue: -24%; TDP43 rescue: 13µM*

What do the screens show for `COc1ccc(C(=O)/C=C/Nc2cc(C)on2)c(OC)c1`?
Abeta rescue: inactive; Glioma ERSR ind: 11%; FUS yeast rescue: inactive; MBNL1-CUG inh: inconclusive; aSyn rescue: 13µM*; TDP43 rescue: inconclusive

Results for Clc1ccc(-c2nc3ccc(Br)cn3c2Cc2cccc(Cl)c2)cc1 ?
Abeta rescue: inactive; Glioma ERSR ind: 2%; FUS yeast rescue: inactive; aSyn rescue: 2%; TDP43 rescue: 32µM*
